In PubChem BioAssay (NCATS) one finds outcome data, which are given here for 40 compounds.

SMILES strings stand for the structures. Records with an inconclusive call do not appear. The source made the active and inactive calls. Calls come from the whole dose curve; as a rule, active = well fitted curve in either direction with a large enough effect (not every such curve was filed as active); inconclusive = small, poorly fitted or top-dose-only effect, or another doubt; inactive = flat fitted curve, though single readings scatter.

The assay can be described thus: Stat Signaling Pathway (AID 446). The note with it: ME-180 (cervical carcinoma) SIE beta-lactamase reporter, IL-6 stimulated, 5 h; series mostly up to 7.69 µM. Here is the method:
NCGC Assay Overview: The IL-6/STAT signaling pathway was assayed in ME-180 cervical carcinoma cells by a beta-lactamase reporter gene controlled by a STAT Inducible Element (SIE). This reporter is induced by IL-6 at 40 pM AC50 and inhibited by the pan JAK inhibitor, 2-(1,1-Dimethylethyl)-9-fluoro-3,6-dihydro-7H-benz[h]-imidaz[4,5-f]isoquinolin-7-one, at approximately 10 nM AC50. Plated cells were incubated overnight and on the following day, stimulated with 40 pM IL-6 for 5 hrs. The assay was screened at the AC50 of IL-6 activation to identify both inhibitors and activators of IL-6/STAT signaling.
NCGC Assay Protocol Summary: Cells were trypsinized, washed in assay medium (AM, OPTI MEM with 0.5% fetal bovine serum, 0.1 mM nonessential amino acids, 1 mM sodium pyruvate, 10mM HEPES pH 7.3, 100U/ml penicillin, and 100 ug/ml streptomycin) and suspended at 6 x 10e5/ml in AM. Approximately […] cells in 5 uL/well was dispensed into 1536 well plates and the cells were incubated overnight at 37 C. 23 nL of compound were delivered by a pin tool and 1 uL of IL-6 (40 pM final concentration in AM) was added. After centrifugation at 1000 rpm for less than a minute, plates were incubated at 37C for 5 hrs. One uL of detector mix (LiveBLAzerTM, Invitrogen) was added, the plates incubated at room temperature for 2.5 hrs, and fluorescence intensity at 460 and 530 nm emission was measured at 405 nm excitation by an Envision (Perkin Elmer) or Safire II (Tecan). Data were normalized by GeneData to the controls for AC90 stimulation (300 pM IL-6) and to AC90 inhibition (125 nM Jak inhibitor, 40 pM IL-6 in AM).
Consider `c1ccc2c(NCCN3CCOCC3)nc(-c3ccc4c(c3)OCO4)nc2c1`, for which the call was inactive. Regarding `NS(=O)(=O)c1ccc(N=Nc2c[nH]c(=O)c(O)c2)cc1`, the compound was classed as inactive.

With `COc1ccccc1-c1nc(Nc2ccncc2)c2ccccc2n1`, the outcome was inactive. The entry for `COCCn1c(=O)c(-c2ccc(F)cc2)nc2cnc(Oc3ccccc3)nc21` is “inactive”. With `COc1ccccc1CNc1ccnc(-c2cccnc2)n1` the entry was “inactive”.

As to `Clc1ccccc1-c1nc(Nc2ccncc2)c2ccccc2n1`, the call was inactive.

In the case of `CN1CCN(c2ncc3nc(CCc4ccccc4)c(=O)n(Cc4cccs4)c3n2)CC1`, the compound was called inactive.

For the compound `CN1CC[C@H](CN2c3ccccc3Sc3ccccc32)C1`, the result was inactive. With `O=c1oc2c3c4c(cc2c(C(F)(F)F)c1CCN1CCOCC1)CCCN4CCC3` the entry was “inactive”; with `COC(=O)c1cc(Br)c(=O)n(CCc2ccc(F)cc2)c1`, “inactive”; with `COc1cccc(-c2cncnc2NCCN2CCOCC2)c1`, “inactive”. With `CN(C)c1ncc2nc(CCc3ccccc3)c(=O)n(CCc3ccccc3)c2n1` the entry was “inactive”. The entry for `COc1cccc(-c2nc(NC3CC3)c3ccccc3n2)c1` is “inactive”; for `COc1ccccc1CNc1nc(-c2cccc(NS(C)(=O)=O)c2)nc2ccccc12` it is “inactive”. Consider `COCCn1c(=O)c(-c2ccc(F)cc2)nc2cnc(Nc3cccc(OC)c3)nc21`, for which the compound was classed as inactive. For the compound `O=S(=O)(O)C1CCNCC1`, the result was inactive. The entry for `O=c1c(CCc2ccccc2)nc2cnc(Oc3ccccc3)nc2n1C1CC1` is “inactive”. Consider `CN(C)c1ccc(-c2cncnc2NCCN2CCOCC2)cc1`, for which the outcome was inactive. The entry for `CCNc1ncc2nc(CCc3ccccc3)c(=O)n(CCC#N)c2n1` is “inactive”; for `COc1ccc(Oc2ncc3nc(-c4ccc(F)cc4)c(=O)n(C[C@H]4CCCO4)c3n2)cc1` it is “inactive”.

With `COc1cccc(Cn2c(=O)c(CCc3ccccc3)nc3cnc(N4CCN(C)CC4)nc32)c1`, the compound was classed as inactive.

With `CS(=O)(=O)Nc1cccc(-c2nc(Nc3ccncc3)c3ccccc3n2)c1`, the compound was called inactive. The entry for `CN1CCN(c2ncc3nc(-c4cccc(C#N)c4)c(=O)n(CCc4ccccc4)c3n2)CC1` is “inactive”.

With `COc1ccc2[nH]cc(CCNc3nc(-c4ccccc4OC)nc4ccccc34)c2c1`, the compound was classed as inactive. With `COCCn1c(=O)c(CCc2ccccc2)nc2cncnc21` the entry was “inactive”; with `O=c1c(CCc2ccccc2)nc2cnc(Nc3ccccc3)nc2n1C[C@H]1CCCO1`, “inactive”; with `COc1ccccc1-c1nccc(N2CCN(C)CC2)n1`, “inactive”. The entry for `COc1ccc2[nH]cc(CCNc3ncncc3-c3ccc4c(c3)OCO4)c2c1` is “inactive”. With `COc1ncc2nc(-c3ccccc3)c(=O)n(Cc3cccs3)c2n1` the entry was “inactive”; with `O=c1cnc2cnc(OCc3ccccc3)nc2n1CCc1ccccc1`, “inactive”. Regarding `COc1cccc(Nc2ncc3ncc(=O)n(Cc4ccc(F)cc4)c3n2)c1`, the result was inactive. The entry for `CN(C)c1ncc2ncc(=O)n(Cc3cccs3)c2n1` is “inactive”.

Regarding `CN(C)C(=O)c1ccc(-c2ccc3ncnc(Nc4ccc(F)cc4)c3c2)cc1`, the call was inactive. Consider `COCCNc1ncnc2ccc(-c3ccccc3OC)cc12`, for which the result was inactive.

In the case of `CCC(C)n1ncn(-c2ccc(N3CCN(c4ccc(OCC5COC(Cn6cncn6)(c6ccc(Cl)cc6Cl)O5)cc4)CC3)cc2)c1=O` (stereo not given), the result was inactive. With `COc1ccc2[nH]cc(CCNc3ncnc4ccc(-c5cccc(C#N)c5)cc34)c2c1` the entry was “inactive”. The entry for `Cc1ncc(COP(=O)(O)O)c(C)c1O` is “inactive”; for `COc1cccc(Nc2ncc3ncc(=O)n(CCC#N)c3n2)c1` it is “inactive”; for `CN1CCN(c2ncc3nc(CCc4ccccc4)c(=O)n(CCc4ccccc4)c3n2)CC1` it is “inactive”.

Take `CN1CCN(c2ncc3nc(-c4ccccc4)c(=O)n(Cc4cccs4)c3n2)CC1`: the outcome was inactive.
